Test results taken from PubChem BioAssay AID1053188 (Broad Institute, 2014).
Where “and” joins values, the source holds several entries; their conditions need not be identical. Equal entries are not always repeated. Among all 83,000 compounds or so, about 780 (0.94%) were called active. The full list was thinned out, with actives kept by preference. Values without a mark were called inactive.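 The calls were made as follows: active = mean inhibition of at least 50% with a set share of replicates also reaching that level; inconclusive = no clear call, values can overlap the other calls; inactive = the rest.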

Experiment: CD40 pathway blockade in BL2 B cells – cell-based, luciferase reporter, single point, primary screen (AID 1053188);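 also: 0% = neutral control wells and 100% = IKK inhibitor VII at 50 µM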
Settings: BL2 NF-kB luciferase reporter, CD40L-induced, 4 h, hits give high values; at 10 µM unless noted

In order of rising inhibition:
1. Cc1ccsc1C(=O)OCC(=O)c1cc2ccccc2o1  -95.3%
2. O=C1COc2ccc(C(=O)COC(=O)c3ccccc3Cl)cc2N1  -59.8%
3. CCCCC(=O)Nc1ccc2c(c1)OCCO2  -54.6%
4. CC(=O)Nc1cccc(C(=O)OCC(=O)NCc2cc(C)c(O)c(C)c2)c1  -53.4%
5. O=C(COC(=O)c1ccc(F)cc1)Nc1ccc2c(c1)OCO2  -50.8%
6. O=C(Nc1ccc2c(c1)OCCO2)c1ccncc1  -42.5%
7. Cc1nnc(CN(C)Cc2cn[nH]c2-c2ccc(-c3ccccc3)cc2)o1  -39%
8. COc1ccc(C(=O)Nc2cc(C)ccc2NC(=O)COc2ccccc2)cc1  -29.7%
9. CC(=O)Nc1ccc(-c2csc(NC(=O)Nc3ccccc3)n2)cc1  -27.4%
10. CC(=O)Oc1ccc(-c2cccc(C(=O)N3CCCCC3)c2)cc1  -16.5%
11. O=C(COC(=O)c1ccc2c(c1)OCCO2)NCc1ccccc1Cl  -15%
12. COC(=O)Cc1c(-c2[nH]c3ccccc3c2CC(=O)OC)[nH]c2ccccc12  -13.2%
13. c1ccc(CNCc2ccc(CNCc3ccccc3)cc2)cc1  -8.05%
14. CCCNC(=O)C1CC(=O)N(c2ccc(OCc3ccccc3)cc2)C1 (configuration not stated)  -7.3%
15. O=C(Nc1ccc2c(c1)OCCO2)C1CCCN(c2ncccn2)C1 (configuration not stated)  -6.73%
16. Cc1ccc(S(=O)(=O)NCCC(=O)NNC(=O)C2COc3ccccc3O2)cc1 (configuration not stated)  -6.13%
17. CN(CC(=O)Nc1ccc(OC(F)(F)F)cc1)C(=O)C1CCC1  -5.45%
18. Cc1ccc(CNC(=O)COC(=O)C2CCC2)cc1  -4.82%
19. O=C(CSc1ccccc1)Nc1cccc(S(=O)(=O)N2CCCCC2)c1  -2.87%
20. CS(=O)(=O)N1[C@@H](C#N)[C@H](c2ccc(C#CC3CCCCC3)cc2)[C@@H]1CO  -1.7%
21. O=C(COC(=O)c1ccncc1)Nc1ccc2c(c1)OCO2  -1.31%
22. O=C(NCCc1ccc(F)cc1)c1ccc(S(=O)(=O)N2CCCCC2)cc1  -1.19%
23. O=C(Nc1ccc(Cl)cc1)Nc1nnc(/C=C/c2ccccc2)s1  -0.929%
24. O=C(Nc1cccc(C(F)(F)F)c1)c1cnccn1  -0.813%
25. COc1ccccc1C(=O)NC(CCSC)C(=O)NNC(=O)c1ccccc1C (configuration not stated)  0.904%
26. Cc1cc(C(=O)Cn2cnc3cc([N+](=O)[O-])ccc3c2=O)c(C)n1CC1CCCO1 (configuration not stated)  0.959%
27. COc1ccc(S(=O)(=O)N2CCOCC2)cc1NC(=O)CSc1cc(C)ccc1C  2.01%
28. COC(=O)c1sc(NC(=O)COC(=O)C2CCC2)c(C(=O)OC)c1C  2.99%
29. CSc1ncccc1C(=O)NC1CCCCCC1  3.02%
30. Cn1c(N)cc(-c2ccc(F)cc2)c(C#N)c1=O  4.59%
31. Cc1cc2ccccc2n1CCC(=O)O  4.73%
32. CCC(=O)Nc1nnc(S(=O)(=O)N2CCCc3ccccc32)s1  5.48%
33. COCCNC(=O)CSc1nc(N)c(NC(=O)c2ccco2)c(=O)[nH]1  6.02%
34. O=C(O)C(c1cccs1)C1(O)CCCCC1 (configuration not stated)  6.28%
35. CC(C)NC(=O)N(C)C[C@H]1Oc2ccc(N(C)C)cc2CC(=O)N(C)C[C@@H]1C  6.49%
36. CCOC(=O)COc1nc(C)cc(C(F)(F)F)c1C#N  7.91%
37. Cc1ccc(OCCCC(=O)Nc2ccc3c(c2)OCCO3)cc1  8.39%
38. COc1ccc(NC(=O)Nc2ccc3c(c2)C(=O)N([C@@H](C)CO)C[C@H](C)[C@H](CN(C)Cc2ccc(C(F)(F)F)cc2)OCCCC[C@H](C)O3)cc1  8.72%
39. CCn1cc(-c2cc(C(=O)O)on2)c(C)n1  8.77%
40. CCOc1ccc(NC(=O)NNC(=O)c2ccc(Cl)cc2Cl)cc1  10.3%
41. COc1ccccc1C(=O)NNC(=O)c1ccc(NC(=O)c2ccccc2)cc1  11.1%
42. COc1ccc(CCNC(=O)CN(c2ccccc2)S(=O)(=O)c2ccccc2)cc1  11.3%
43. CC(C)(Oc1ccc(Cl)cc1)C(=O)OCC(=O)NCCc1ccc(S(N)(=O)=O)cc1  11.6%
44. N#C[C@H]1[C@@H](c2ccc(C#CC3CCCC3)cc2)[C@H](CO)N1C(=O)Nc1ccc(F)cc1  12%
45. CCN(Cc1ccccc1)S(=O)(=O)c1cc2c3c(c1)CCN3C(=O)CC2  12.8%
46. CC(C)(C)NC(=O)NC(=O)COC(=O)Cc1ccc(Cl)cc1Cl  15.3%
47. Cc1cc(C(=O)OC(C)C(=O)NC2CCCCC2C)c(C)o1 (configuration not stated)  16.2%
48. CC(C)C[C@H](NC(=O)Nc1cccc(C(F)(F)F)c1)C(=O)O  17.4%
49. O=C(OCC(=O)N1CCCC1=O)c1cc(S(=O)(=O)N2CCOCC2)ccc1Cl  17.8%
50. CCOC(=O)C1(Cc2cccc(OC)c2)CCN(Cc2csc(C(C)=O)c2)CC1  21.6%
51. Cc1nnsc1C(=O)N/N=C/c1ccccc1Cl  25%
52. Cc1onc(-c2ccccc2)c1-c1nnc(COC(=O)c2ccc(N(C)C)cc2)o1  27.4%

For `NC(N)=N/N=C/c1ccc(OCc2ccc(Cl)cc2Cl)cc1`, the inhibition was 83.8% (active).
With `O=C(COC(=O)c1ccccc1)c1ccc2c(c1)OCCO2` the inhibition was 101% (active).
For `CC(=O)Nc1cccc(C(=O)OCC(=O)c2ccc3c(c2)OCO3)c1`, the inhibition was 90.8% (active).
For `CN1C(=O)c2cc(NC(=O)c3cccc(F)c3)ccc2OC[C@@H]2O[C@@H](CC(=O)NCC3CCCCC3)CC[C@H]21`, the inhibition was 28.6% [at 25 µM] and 23.2% [at 25 µM].
With `COC(=O)CCNc1ccc2c(c1)OCCO2` the inhibition was 49.8% (active).
In the case of `C[C@@H]1CN([C@@H](C)CO)C(=O)c2cc(C#CCc3ccccc3)cnc2O[C@@H]1CN(C)C(=O)C1CCOCC1`, the inhibition is reported as 65% [at 25 µM] (active).
For `COc1ccc(C#Cc2ccc([C@H]3[C@@H](CO)N4CCCCN(S(=O)(=O)c5cn(C)cn5)C[C@H]34)cc2)cc1`, the inhibition was 66.3% [at 25 µM] (active).
With `COc1ccc(C(=O)Nc2ccccc2C(=O)N/N=C/c2ccccc2OC)cc1` the inhibition was 53.7% (active).
For `O=C(Nc1ccccc1)c1nnsc1S(=O)(=O)c1ccc(Cl)cc1`, the inhibition was 96.6% (active).
For `NC(c1ccccc1)c1csc(NC(=O)Nc2cccc(C(F)(F)F)c2)n1` (configuration not stated), the inhibition was 75% (active).
For `NC(c1csc(NC(=O)Nc2cccc(C(F)(F)F)c2)n1)C1CCCCC1` (configuration not stated), the inhibition was 76.7% (active).
For `Cc1ccsc1C(=O)OCC(=O)c1cc(C)n(CC2CCCO2)c1C` (configuration not stated), the inhibition was 94% (active).
For `O=C(Nc1ccc2c(c1)OCCO2)C1CCCC1`, the inhibition was 97.3% (active).
For `Cc1ccc(/C=C/C(=O)OCC(=O)NCc2ccc(Cl)cc2)o1`, the inhibition was 50.7% (active).
With `CC[C@H]1CN2CCc3cc(OC)c(OC)cc3[C@@H]2C[C@@H]1C[C@H]1NCCc2cc(OC)c(OC)cc21` the inhibition was 89.6% (active).
For `N#C[C@@H]1[C@H](c2ccc(C#CC3CCCCC3)cc2)[C@@H](CO)N1S(=O)(=O)c1ccccc1`, the inhibition was 51.3% (active).
In the case of `CC(C)NC(=O)N1[C@H](C#N)[C@H](c2ccc(C#CC3CCCCC3)cc2)[C@H]1CO`, the inhibition is reported as 52.1% (active).
In the case of `C[C@@H]1CC=CC[C@H](c2ccc(F)cc2)NC(=O)[C@@H](Cc2ccccc2)N(C)C(=O)c2ccccc2O1` (mixture of isomers), the inhibition is reported as 53.9% [at 25 µM] (active).

In order of rising inhibition:
1. C/C=C/c1cnc2c(c1)C(=O)N([C@@H](C)CO)C[C@@H](C)[C@@H](CN(C)C(=O)C1CCOCC1)O2  -23% [at 25 µM]
2. C[C@H]1CN([C@@H](C)CO)C(=O)c2cc(C#CC3(O)CCCC3)cnc2O[C@@H]1CN(C)C(=O)Cc1ccccc1  -19.3% [at 25 µM]
3. COc1ccc(C#Cc2ccc([C@@H]3[C@@H](CO)N4CCCCN(C(=O)c5ccncc5)C[C@@H]34)cc2)cc1  -18.8% [at 25 µM]
4. CS(=O)(=O)N1[C@H](C#N)[C@H](c2ccc(C#CC3CCCC3)cc2)[C@H]1CO  -13.6% [at 25 µM]
5. CCCN1[C@H](CO)[C@H](c2ccc(C#CC3CCCCC3)cc2)[C@@H]1CNC(=O)C1CC1  -8.21% [at 25 µM]
6. N#C[C@@H]1[C@H](c2ccccc2)[C@H](CO)N1C(=O)CN1CCOCC1  -6.4% [at 25 µM]
7. Cn1cnc(S(=O)(=O)N2CCCCN3[C@@H](CO)[C@@H](c4ccc(C#CC5CCCC5)cc4)[C@@H]3C2)c1  2.82% [at 25 µM]
8. CC(C)C#Cc1ccc([C@@H]2[C@@H](C#N)N(C(=O)C3CC3)[C@@H]2CO)cc1  3.05% [at 25 µM]
9. C[C@H]1CN([C@@H](C)CO)C(=O)CCCn2cc(nn2)CO[C@H]1CN(C)C(=O)Nc1cccc(C(F)(F)F)c1  3.26% [at 25 µM]
10. O=C(C[C@H]1C=C[C@@H](NC(=O)c2cnccn2)[C@H](CO)O1)NCc1ccccc1F  3.55% [at 25 µM]
11. C[C@@H]1C(=O)N[C@H](c2ccc3c(c2)OCO3)CC=CC[C@H](C)Oc2ccccc2C(=O)N1C (mixture of isomers)  3.83% [at 25 µM]
12. C[C@@H]1CC=CC[C@@H](c2ccccc2)NC(=O)[C@H](C)N(C)C(=O)c2ccccc2O1 (mixture of isomers)  8.95% [at 25 µM]
